The nature of assay [1]: qHTS assay to identify small molecule antagonists of the thyroid receptor (TR) signaling pathway (AID 743065). Note: nearly all actives have a fitted effect of over 55% in size. Note: potency is the fitted concentration of half-maximal effect. The essentials: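 Antagonism measured as loss of luciferase signal in GH3 cells stably carrying a TRE-luciferase reporter, co-treated with compound and T3 (1 nM final) for 23.5 h at 37 C. Viability was read in the same well by CellTiter-Fluor.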
For assay [2], the system named is thyroid hormone receptor (rat, GH3 cells). Nature of the assay: qHTS assay to identify small molecule agonists of the thyroid receptor (TR) signaling pathway (AID 743066; calls by dose curve). (qHTS replaces the single test concentration by a dilution series.)
Assay [3] has as its target Estrogen receptor (Homo sapiens) (UniProt P03372). As to the kind of experiment: qHTS assay to identify small molecule antagonists of the estrogen receptor alpha (ER-alpha) signaling pathway (AID 743069; active = well fitted curve in the direction sought with a large enough effect in the signal ratio in the repeat runs, not every such curve was filed as active; inconclusive = weak or mixed curves, or effect the other way; inactive = no such curve, though single readings can be large or run the other way; the % refers to the signal ratio). The essentials: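 ER-alpha-UAS-bla GripTite HEK293 line; 2% charcoal-stripped FBS overnight; plated, 4 hr 37C/5% CO2; cpd in DMSO + 17beta-estradiol, 18 hr 37C; LiveBLAzer B/G FRET substrate 2 hr RT; fluorescence intensity.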

The nature of assay [4]: qHTS assay to identify small molecule antagonists of the estrogen receptor alpha (ER-alpha) signaling pathway - cell viability counter screen (AID 743074; calls by dose curve;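 note: HEK293 cells carrying ER-alpha-UAS-bla reporter stimulated with 17beta-estradiol; nearly all actives have a fitted effect of over 45% in size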; note: potency is the fitted concentration of half-maximal effect).
Assay [5] has as its target Estrogen receptor (Homo sapiens) (UniProt P03372). As to the kind of experiment: qHTS assay to identify small molecule agonists of the estrogen receptor alpha (ER-alpha) signaling pathway (AID 743075; calls by dose curve;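 note: HEK293 GripTite cells with ER-alpha and UAS-driven beta-lactamase reporter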; note: potency is the fitted concentration of half-maximal effect).
Assay [6] shares this target. As to the kind of experiment: qHTS assay to identify small molecule agonists of the estrogen receptor alpha (ER-alpha) signaling pathway using the BG1 cell line (AID 743079). Note: nearly all actives have a fitted effect of over 20% in size. Note: potency is the fitted concentration of half-maximal effect.
The nature of assay [7]: qHTS assay to identify small molecule antagonists of the estrogen receptor alpha (ER-alpha) signaling pathway using the BG1 cell line (AID 743080; calls by dose curve;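 note: BG1 cells stimulated with 17beta-estradiol alongside compound; nearly all actives have a fitted effect of over 25% in size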; note: potency is the fitted concentration of half-maximal effect). The essentials:
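BG1-Luc-4E2 cells (endogenous full-length ER-alpha, 4xERE luciferase) hormone-starved 5 days in charcoal-stripped FBS, plated 4,000/well for 24 h, then compound plus 17beta-estradiol for 21.5 h at 37 C; ONE-Glo luminescence read.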

A short description of assay [8]: qHTS assay to identify small molecule antagonists of the estrogen receptor alpha (ER-alpha) signaling pathway using the BG1 cell line - cell viability counter screen (AID 743081).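 Note: compound given together with 17beta-estradiol as the ER stimulus; nearly all actives have a fitted effect of over 45% in size.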 Note: potency is the fitted concentration of half-maximal effect.
In the next assay the target is Aromatase (Homo sapiens) (UniProt P11511). Nature of the assay: qHTS assay to identify aromatase inhibitors (AID 743083). Note: nearly all actives have a fitted effect of over 55% in size. Note: potency is the fitted concentration of half-maximal effect.
Aromatase (Homo sapiens), sequence (P11511 whole entry, looked up): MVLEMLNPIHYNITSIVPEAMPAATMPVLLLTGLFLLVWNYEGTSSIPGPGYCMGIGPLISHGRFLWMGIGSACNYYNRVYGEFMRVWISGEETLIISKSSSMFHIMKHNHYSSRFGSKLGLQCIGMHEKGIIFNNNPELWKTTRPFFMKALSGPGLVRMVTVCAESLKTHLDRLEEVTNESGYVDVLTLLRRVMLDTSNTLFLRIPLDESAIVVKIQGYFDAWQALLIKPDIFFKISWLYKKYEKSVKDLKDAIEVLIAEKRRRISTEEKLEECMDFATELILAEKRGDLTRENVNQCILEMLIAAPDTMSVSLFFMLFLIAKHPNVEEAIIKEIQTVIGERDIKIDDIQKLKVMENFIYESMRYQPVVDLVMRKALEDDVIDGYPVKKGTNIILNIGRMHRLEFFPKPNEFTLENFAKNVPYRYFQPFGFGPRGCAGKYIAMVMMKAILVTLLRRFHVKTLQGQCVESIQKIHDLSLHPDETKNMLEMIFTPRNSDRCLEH
Assay [9] is described as follows: qHTS assay to identify aromatase inhibitors - cell viability counter screen (AID 743084).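 Note: cells stimulated with testosterone during compound exposure; nearly all actives have a fitted effect of over 55% in size.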 Note: potency is the fitted concentration of half-maximal effect.
The target of assay [10] is Aryl hydrocarbon receptor (Homo sapiens) (UniProt P35869). As to the kind of experiment: qHTS assay to identify small molecule that activate the aryl hydrocarbon receptor (AhR) signaling pathway (AID 743085).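 For activation: HG2L7.5c1 human HepG2 liver cells with stably integrated DRE-driven firefly reporter; series mostly up to about 70 µM.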 Note: nearly all actives have a fitted effect of over 15% in size. Note: potency is the fitted concentration of half-maximal effect. Summed up:
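A multiplexed format paired cell viability (CellTiter-Fluor fluorescence) with AhR-dependent luciferase output (ONE-Glo luminescence) in the same wells of HepG2 DRE-luc cells after 24 h compound exposure at 37C.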

A short description of assay [11]: qHTS assay to identify small molecule antagonists of the peroxisome proliferator-activated receptor gamma (PPARg) signaling pathway - cell viability counter screen (AID 743194). Note: nearly all actives have a fitted effect of over 55% in size. The essentials: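 Viability was measured as CellTiter-Glo luminescence in GeneBLAzer PPARg UAS-bla HEK293H cells. These cells had been exposed 17 h at 37 C to compounds together with rosiglitazone at 50 nM final, with the beta-lactamase readout taken in the same wells.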

Assay [12] is described as follows: qHTS assay for small molecule agonists of the antioxidant response element (ARE) signaling pathway - cell viability counter screen (AID 743203; calls by dose curve; note: nearly all actives have a fitted effect of over 55% in size; note: potency is the fitted concentration of half-maximal effect). Summed up: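 ARE-bla HepG2 cells were plated, rested 5 h at 37C/5% CO2, then exposed to compounds in DMSO for 16 h. Viability was read as CellTiter-Glo luminescence after 30 min at room temperature, in the same wells as the ARE screen.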

Assay [13] in a line: qHTS assay for small molecule activators of the heat shock response signaling pathway - cell viability counter screen (AID 743209). Note: nearly all actives have a fitted effect of over 50% in size. Note: potency is the fitted concentration of half-maximal effect. Summed up:
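HSE-bla HeLa cells plated overnight, then exposed to Tox21 compounds (23 nL in DMSO) for 5 h at 37 C. After the bla reporter read, CellTiter-Glo was added in the same wells and luminescence read after 30 min at room temperature.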

The nature of assay [14]: qHTS assay for small molecule activators of the heat shock response signaling pathway (AID 743210; active = well fitted activation curve with a large enough effect in the signal ratio in the repeat runs, with a control signal flat, not every such curve was filed as active; inconclusive = weak or mixed curves; the % refers to the signal ratio;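 note: HeLa cells with beta-lactamase reporter driven by heat shock elements; series mostly up to about 63 µM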). Summed up: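 HeLa HSE-bla cells, overnight plating; cpd in DMSO 5 h, 37 C; LiveBLAzer B/G FRET substrate 2.5 h RT; fluorescence intensity read.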
Assay [15] in a line: qHTS assay to identify small molecule antagonists of the thyroid receptor (TR) signaling pathway - cell viability counter screen (AID 743064). Note: nearly all actives have a fitted effect of over 50% in size. Note: potency is the fitted concentration of half-maximal effect. The essentials:
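Viability of T3-stimulated (1 nM final) GH3.TRE-Luc cells is measured by CellTiter-Fluor fluorescence after 23.5 h compound exposure at 37 °C plus 30 min reagent incubation.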

The nature of assay [16]: qHTS assay to identify small molecule that activate the aryl hydrocarbon receptor (AhR) signaling pathway - cell viability counter screen (AID 743086). Note: series mostly up to about 70 µM; nearly all actives have a fitted effect of over 45% in size. The essentials: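 Cytotoxicity counter screen: CellTiter-Fluor signal (30 min, 37 C) in 4000 HepG2 cells/well carrying the DRE-luciferase reporter, following 24 h compound exposure at 37 C.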
The target of assay [17] is Peroxisome proliferator-activated receptor gamma (Homo sapiens) (UniProt P37231). Nature of the assay: qHTS assay to identify small molecule agonists of the peroxisome proliferator-activated receptor gamma (PPARg) signaling pathway (AID 743094; active = well fitted activation curve with a large enough effect in the signal ratio in the repeat runs, not every such curve was filed as active; inconclusive = weak or mixed curves, or effect the other way; inactive = no such curve, though single readings can be large or run the other way; the % refers to the signal ratio). Summed up: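 GeneBLAzer PPARg UAS-bla HEK293H cells were plated, rested 5 h, then exposed to compounds for 17 h at 37C. Beta-lactamase activity was read by LiveBLAzer B/G FRET substrate fluorescence after 1 h at room temperature.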
Peroxisome proliferator-activated receptor gamma (Homo sapiens), sequence (P37231 whole entry, looked up): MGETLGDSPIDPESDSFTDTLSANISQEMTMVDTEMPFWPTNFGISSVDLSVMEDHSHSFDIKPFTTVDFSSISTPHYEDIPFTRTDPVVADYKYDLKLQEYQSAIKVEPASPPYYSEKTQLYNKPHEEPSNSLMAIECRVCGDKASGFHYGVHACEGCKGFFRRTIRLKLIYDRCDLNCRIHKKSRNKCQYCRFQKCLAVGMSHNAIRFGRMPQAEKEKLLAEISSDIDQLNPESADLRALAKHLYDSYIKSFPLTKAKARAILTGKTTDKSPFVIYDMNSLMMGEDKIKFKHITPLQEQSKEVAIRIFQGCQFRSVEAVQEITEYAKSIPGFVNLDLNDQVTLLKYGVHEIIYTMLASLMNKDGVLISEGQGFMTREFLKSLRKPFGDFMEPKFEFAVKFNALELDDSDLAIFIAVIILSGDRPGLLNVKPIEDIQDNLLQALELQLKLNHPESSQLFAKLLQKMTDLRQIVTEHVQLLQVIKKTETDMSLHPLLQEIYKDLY

Assay [18] in a line: qHTS assay for small molecule agonists of the antioxidant response element (ARE) signaling pathway (AID 743202; active = well fitted activation curve with a large enough effect in the signal ratio in the repeat runs, not every such curve was filed as active; inconclusive = weak or mixed curves, or effect the other way; inactive = no such curve, though single readings can be large or run the other way; the % refers to the signal ratio; note: potency is the fitted concentration of half-maximal effect). Summed up: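 Quantitative high-throughput format in HepG2 cells bearing an integrated ARE-beta-lactamase reporter. Compound exposure lasted 16 h at 37 C, and fluorescence was read 2 h after adding LiveBLAzer B/G substrate at room temperature.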
In assay [19] the target is Peroxisome proliferator-activated receptor gamma (Homo sapiens) (UniProt P37231). Nature of the assay: qHTS assay to identify small molecule antagonists of the peroxisome proliferator-activated receptor gamma (PPARg) signaling pathway (AID 743191; calls by dose curve; note: series mostly up to about 63 µM; nearly all actives have a fitted effect of over 30% in size). The essentials: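 Beta-lactamase reporter under UAS control in HEK293H PPARg-bla cells; compound treatment 17 h at 37C. Read-out: fluorescence intensity after 1 h room-temperature incubation with LiveBLAzer B/G FRET substrate.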

Values joined by “and” are separate entries in the source; they are usually repeats but may differ in a detail not shown here. Identical values can stand only once. A structure can be active in one record and inactive in another. Active and inactive are the calls of the source. Unless noted, calls come from the whole dose curve; as a rule, active = well fitted curve in the direction sought with a large enough effect in the repeat runs; inconclusive = weak or mixed curves; inactive = no such curve, though single readings can be large; an effect the other way counts as inactive or inconclusive.

Aryl hydrocarbon receptor (Homo sapiens), sequence (P35869 whole entry, looked up): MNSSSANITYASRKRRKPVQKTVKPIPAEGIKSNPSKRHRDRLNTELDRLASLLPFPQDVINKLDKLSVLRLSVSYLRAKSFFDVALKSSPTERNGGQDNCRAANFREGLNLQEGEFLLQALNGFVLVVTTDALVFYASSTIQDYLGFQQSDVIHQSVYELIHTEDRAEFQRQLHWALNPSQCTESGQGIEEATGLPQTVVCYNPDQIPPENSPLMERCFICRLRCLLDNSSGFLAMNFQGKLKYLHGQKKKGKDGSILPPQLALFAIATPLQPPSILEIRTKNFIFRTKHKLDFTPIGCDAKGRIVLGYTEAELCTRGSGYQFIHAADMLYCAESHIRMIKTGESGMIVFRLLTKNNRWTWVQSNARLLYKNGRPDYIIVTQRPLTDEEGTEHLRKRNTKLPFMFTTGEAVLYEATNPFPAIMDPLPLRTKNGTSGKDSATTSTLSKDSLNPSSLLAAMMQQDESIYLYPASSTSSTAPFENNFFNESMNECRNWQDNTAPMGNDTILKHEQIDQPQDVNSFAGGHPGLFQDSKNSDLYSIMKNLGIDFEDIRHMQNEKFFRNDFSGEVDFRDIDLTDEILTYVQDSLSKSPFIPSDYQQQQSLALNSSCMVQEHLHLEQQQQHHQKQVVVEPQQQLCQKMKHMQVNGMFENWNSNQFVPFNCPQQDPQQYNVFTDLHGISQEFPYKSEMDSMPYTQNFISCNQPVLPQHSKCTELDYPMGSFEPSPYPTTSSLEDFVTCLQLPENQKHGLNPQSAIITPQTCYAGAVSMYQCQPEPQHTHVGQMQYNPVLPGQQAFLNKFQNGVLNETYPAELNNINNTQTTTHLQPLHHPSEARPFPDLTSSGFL
Estrogen receptor (Homo sapiens), sequence (P03372 whole entry, looked up): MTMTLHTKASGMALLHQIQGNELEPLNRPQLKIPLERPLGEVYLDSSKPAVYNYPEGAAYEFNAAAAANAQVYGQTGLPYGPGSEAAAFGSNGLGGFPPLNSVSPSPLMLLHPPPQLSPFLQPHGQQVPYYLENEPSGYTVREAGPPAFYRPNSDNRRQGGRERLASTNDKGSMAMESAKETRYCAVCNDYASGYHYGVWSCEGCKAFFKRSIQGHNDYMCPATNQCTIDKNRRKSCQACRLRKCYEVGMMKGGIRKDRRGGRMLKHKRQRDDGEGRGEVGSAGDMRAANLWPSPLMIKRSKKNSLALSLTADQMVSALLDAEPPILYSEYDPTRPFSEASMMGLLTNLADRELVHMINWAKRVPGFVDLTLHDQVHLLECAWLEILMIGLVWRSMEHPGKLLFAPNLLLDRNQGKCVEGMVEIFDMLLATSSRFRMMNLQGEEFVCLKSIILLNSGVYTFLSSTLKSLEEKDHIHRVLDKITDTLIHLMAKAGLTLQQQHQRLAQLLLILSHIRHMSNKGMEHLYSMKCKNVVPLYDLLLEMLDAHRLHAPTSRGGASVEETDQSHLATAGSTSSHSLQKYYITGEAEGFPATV

For `O=C(c1cc(O)c(O)c(O)c1)c1ccc(O)c(O)c1O`, the Potency is 43.1 µM (active) and 68.6 µM (active) in assay [1]; 68.4 µM (active) and 61.1 µM (active) in assay [8]; 34.3 µM (active) in assay [9]; 15.4 µM (active) in [10]. Also, the molecule was called inactive in assay [2] and in [14]. Further, the Potency result (in [3]; in assay [4]; in assay [5]; in assay [6]; in assay [7]; in the assay with Aromatase (Homo sapiens)) was “inactive” each time. For the same molecule, the Potency entry in [11], in [12] and in [13] was “inactive” in each case.
With `CCCCCCOC(C)=O`, the Potency result in assay [15], in assay [3], in assay [4], in assay [5], in [6] and in [7] was “inactive” in each case. Further, the Potency result (in [8]; with Aromatase (Homo sapiens); in assay [9]; in [10]; in [16]; in assay [11]) was “inactive” throughout. For the same molecule, the Potency entry in assay [18], in [12] and in assay [13] was “inactive” each time. The molecule was classed as inactive in assay [17].
As to `O=C1N=C(O)CN1/N=C/c1ccc(-c2ccc([N+](=O)[O-])cc2)o1`, the Potency in assay [15] is 15 µM (active) and 30.6 µM (active); in assay [1], 27.3 µM (active); in [8] it was 48.6 µM (active). For the same molecule, the result in assay [2] and in assay [14] was inactive. Besides, the Potency entry (in [4]; with Aromatase (Homo sapiens); in assay [9]; in assay [11]; in assay [18]; in [12]) was “inactive” in each case. Besides, the Potency result in assay [13] is “inactive”.
For `CCCCCC/C=C/CCCCCCCC(=O)O`, the Potency result (in assay [3]; in assay [4]; in assay [5]; in [7]; in assay [8]; with Aromatase (Homo sapiens)) was “inactive” in each case. For the same molecule, the Potency entry in assay [9], in assay [10], in assay [16], in [11], in assay [18] and in [12] was “inactive” in each case. Further, the Potency entry in assay [13] was “inactive”. The Potency in assay [6] is 30.7 µM (active) and inactive. For the same molecule, the result in assay [17] and in assay [14] was inactive.
For the molecule `C=C(C)C(=O)OCC(CC)(COC(=O)C(=C)C)COC(=O)C(=C)C`, the Potency result (in [15]; in assay [1]; in assay [8]; with Aromatase (Homo sapiens); in [9]; in assay [10]) was “inactive” in each case. The Potency entry in assay [16], in [19], in assay [11], in [18] and in assay [12] was “inactive” in each case. The outcome in assay [2] and in [17] was inactive. Also, in [13], the Potency is 12.1 µM (active).
On to `CCCCCCCCCCCCN`, for which the Potency result was “inactive and 24.3 µM (active)” in assay [15]; “inactive and 54.9 µM (active)” in [4]; 61.1 µM (active) with Aromatase (Homo sapiens); “inactive and 24.3 µM (active)” in assay [12]; “inactive and 43.6 µM (active)” in assay [13]. Besides, the result in assay [2] and in [17] was inactive. In addition, the Potency entry in assay [8], in [10] and in assay [18] was “inactive” throughout.
Turning to `CC(=O)[C@@]1(O)CC[C@H]2[C@@H]3CCC4=CC(=O)CC[C@]4(C)[C@H]3CC[C@@]21C`, the Potency entry in assay [15], in assay [4], in [8], in [11], in assay [12] and in [13] was “inactive” in each case.
With `CC1=C(/C=C/C(C)=C/C=C/C(C)=C/CO)C(C)(C)CCC1`, the Potency entry in [15], in assay [3], in assay [4], in [8], in assay [10] and in assay [11] was “inactive” throughout. Besides, the Potency entry in [12] and in [13] was “inactive” in each case. Besides, the outcome in [2] and in assay [17] was inactive. Further, the Potency in assay [5] was 8.49 µM [inconclusive] (active) and inactive; in assay [6], 944 nM (active) and inactive; in assay [7] it was 15 µM (active) and 7.79 µM (active) and inactive; in the assay with Aromatase (Homo sapiens), “inactive and 28.8 µM (active)”; in [9], “inactive and 72.3 µM (active)”; in assay [18] it was 61.9 µM (active) and 57.4 µM (active).
Consider `O=C1O[C@H](CO)[C@@H](O)[C@H](O)[C@H]1O`, for which the Potency result in [15], in assay [3], in [4], in [5], in assay [6] and in assay [7] was “inactive” throughout. The Potency entry (in assay [8]; in the assay with Aromatase (Homo sapiens); in assay [9]; in [10]; in assay [16]; in [11]) was “inactive” in each case. For the same molecule, the Potency entry in [18], in assay [12] and in assay [13] was “inactive” in each case. The result in assay [17] was inactive.
Consider `CCOC(=O)/C=C\C(=O)OCC`, for which the Potency entry in [15], in [3], in assay [4], in assay [5], in assay [6] and in assay [7] was “inactive” each time. Besides, the Potency result (in [8]; with Aromatase (Homo sapiens); in assay [9]; in assay [10]; in assay [19]; in assay [11]) was “inactive” throughout. Besides, the Potency result in [18], in [12] and in assay [13] was “inactive” each time. The outcome in assay [17] and in assay [14] was inactive.
Consider `Nc1nc2ncc(CNc3ccc(C(=O)N[C@@H](CCC(=O)O)C(=O)O)cc3)nc2c(=O)[nH]1`, for which the Potency result (in assay [4]; in assay [8]; with Aromatase (Homo sapiens); in assay [9]; in assay [10]; in [11]) was “inactive” throughout. Besides, the Potency result in assay [18], in assay [12] and in assay [13] was “inactive” throughout. The result in assay [17] and in [14] was inactive.
Turning to `OCC#CCO`, the Potency entry (in [15]; in [8]; with Aromatase (Homo sapiens); in assay [9]; in assay [10]; in assay [11]) was “inactive” each time. In addition, the Potency result in [18], in assay [12] and in assay [13] was “inactive” each time. Also, the result in [2], in assay [17] and in assay [14] was inactive.
